Reference: PubChem BioAssay (NCI)
About 79,000 compounds went through this panel and 15% of them were active in at least one assay; those are over-represented in the sample as a whole. Calls of active or inactive are those of the source. Rule as the data show it: active = growth inhibition above about 70%; inactive = the rest.

Assays:
[1] = NCI Yeast Anticancer Drug Screen. Data for the rad52 strain (AID 147);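 also: 0% = growth of vehicle-treated control cultures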; settings: S. cerevisiae rad52 mutant growth inhibition, active compounds read high
Outline: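 Screen used a yeast mutant impaired in DNA repair. After compound exposure, growth was measured. Values reflect inhibition compared with vehicle-treated cells.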

[2] = NCI Yeast Anticancer Drug Screen. Data for the wt1 strain (AID 149);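 also: 0% = growth of vehicle-treated wt1 cultures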; settings: S. cerevisiae wt1 strain (SPY 50644) growth inhibition, active compounds read high
Outline: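 wt1 yeast, compound-treated; % growth inhibition vs vehicle control.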

[3] = NCI Yeast Anticancer Drug Screen. Data for the rad50EPP+ strain (AID 151);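 also: 0% = growth of vehicle-treated control cultures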; settings: S. cerevisiae rad50 mutant strain, active compounds read high
Outline: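 Exposing the rad50EPP+ strain to each compound, growth was compared with vehicle-only cultures to give inhibition.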

[4] = NCI Yeast Anticancer Drug Screen. Data for the mgt1 strain (AID 153); settings: S. cerevisiae mgt1 mutant growth inhibition, active compounds read high
Outline: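 Genetically defined yeast (mgt1) treated with compound; inhibition of growth expressed against vehicle-treated controls.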

[5] = NCI Yeast Anticancer Drug Screen. Data for the rad50 strain (AID 155);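 also: 0% = growth of vehicle-only cultures of the same strain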; settings: S. cerevisiae rad50 strain growth inhibition, active compounds read high
Outline: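 Genetically altered yeast (DNA repair pathway); compound treatment; growth inhibition vs vehicle ctrl.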

[6] = NCI Yeast Anticancer Drug Screen. Data for the mec2-1 strain (AID 157); settings: S. cerevisiae mec2-1 strain, active compounds read high
Outline: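 Readout is yeast growth inhibition, normalised to vehicle-treated controls, in the mec2-1 strain exposed to compound.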

[7] = NCI Yeast Anticancer Drug Screen. Data for the rad14 strain (AID 159);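 also: 0% = growth of vehicle-treated control cultures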; settings: S. cerevisiae rad14 strain growth inhibition, active compounds read high
Outline: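 Test compounds were applied to a repair-deficient yeast strain. Its growth was then compared with that of cultures given vehicle alone, and inhibition was expressed relative to those controls.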

[8] = NCI Yeast Anticancer Drug Screen. Data for the sgs1 mgt1 strain (AID 161);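 also: 0% = growth of cultures given vehicle only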; settings: S. cerevisiae sgs1 mgt1 strain, active compounds read high
Outline: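 Yeast cells carrying a defined DNA-repair defect were exposed to test compounds. Growth inhibition was measured relative to vehicle-treated controls.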

[9] = NCI Yeast Anticancer Drug Screen. Data for the CLN2oe strain (AID 163);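 also: 0% = growth of vehicle-only control cultures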; settings: S. cerevisiae CLN2oe strain, active compounds read high
Outline: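 Values reflect how much compound exposure reduced yeast growth, referenced to vehicle-exposed cells. Assay organism is a strain with a defined genetic change affecting cell-cycle control.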

[10] = NCI Yeast Anticancer Drug Screen. Data for the cln2 rad14 strain (AID 165);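 also: 0% = growth equal to vehicle treated cultures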; settings: S. cerevisiae cln2 rad14 strain, active compounds read high
Outline: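 Relative to vehicle controls, growth inhibition of compound-treated cln2 rad14 yeast was recorded.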

[11] = NCI Yeast Anticancer Drug Screen. Data for the bub3 strain (AID 167); settings: S. cerevisiae bub3 mutant strain, active compounds read high
Outline: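 Yeast carrying a defined mutation is treated with each compound, and growth is compared with that of vehicle-exposed cells to give inhibition.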

[12] = NCI Yeast Anticancer Drug Screen. Data for the wt2 strain (AID 169);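 also: 0% = growth of vehicle-treated yeast cultures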; settings: S. cerevisiae wt2 strain growth inhibition, active compounds read high
Outline: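 Values express reduction in yeast growth under compound treatment, referenced to vehicle-treated cells.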

[13] = NCI Yeast Anticancer Drug Screen. Data for the mlh1 strain (AID 171);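 also: 0% = growth of vehicle-treated control cultures of the same strain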; settings: S. cerevisiae mlh1 strain growth inhibition, active compounds read high
Outline: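 Steps: expose the defined-mutant yeast strain to compound; expose a parallel culture to vehicle; measure growth; express compound effect as inhibition relative to the vehicle culture.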

[14] = NCI Yeast Anticancer Drug Screen. Data for the sgs1 strain (AID 173);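 also: 0% = growth of vehicle-only control cultures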; settings: S. cerevisiae sgs1 mutant, active compounds read high
Outline: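 Treat defined-mutant yeast with compound; measure growth; calculate inhibition relative to vehicle-treated cells.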

[15] = NCI Yeast Anticancer Drug Screen. Data for the mlh1 rad18 strain (AID 175); settings: S. cerevisiae mlh1 rad18 strain growth inhibition, active compounds read high
Outline: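 Test agents were incubated with a yeast strain of defined genotype (DNA damage repair defect). Inhibition of growth was derived by comparison with vehicle-exposed cultures.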

[16] = NCI Yeast Anticancer Drug Screen. Data for the rad18 strain (AID 177); settings: S. cerevisiae rad18 mutant growth inhibition, active compounds read high
Outline: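 A genetically defined yeast mutant impaired in DNA damage repair was treated with test compounds, then its growth was measured against cultures receiving vehicle alone.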

[17] = at 5.0 µM (retest, dose inferred, filed as 0.5)
[18] = at 50.0 µM (retest, dose inferred, filed as 5.0)

Measured: growth inhibition

O=C1c2ccccc2C(=O)c2sc(Nc3ccccc3Cl)nc21
inactive: [1]; at 1.2 µM -11% | [1]; at 3.7 µM 42% | [2]; at 1.2 µM -17% | [2]; at 3.7 µM 13% | [2]; at 11.0 µM 58% | [3]; at 1.2 µM -37% | [3]; at 3.7 µM 27% | [4]; at 1.2 µM -13% | [4]; at 3.7 µM 19% | [5]; at 1.2 µM -1% | [5]; at 3.7 µM 13% | [6]; at 1.2 µM -13% | [6]; at 3.7 µM 32% | [7]; at 1.2 µM -19% | [7]; at 3.7 µM 26% | [9]; at 1.2 µM 3% | [9]; at 3.7 µM 47% | [10]; [17] 57% | [11]; at 1.2 µM -4% | [11]; at 3.7 µM 54% | [12]; at 1.2 µM 1% | [13]; at 1.2 µM -30% | [13]; at 3.7 µM -6% | [14]; at 1.2 µM -6% | [14]; at 3.7 µM 16% | [16]; at 1.2 µM -14% | [16]; at 3.7 µM 25%
active: [1]; at 11.0 µM 90% | [1]; at 33.0 µM 99% | [1]; at 100.0 µM 98% | [2]; at 33.0 µM 99% | [2]; at 100.0 µM 98% | [3]; at 11.0 µM 94% | [3]; at 33.0 µM 99% | [3]; at 100.0 µM 98% | [4]; at 11.0 µM 96% | [4]; at 33.0 µM 99% | [4]; at 100.0 µM 98% | [5]; [17] 87% | [5]; at 11.0 µM 78% | [5]; at 33.0 µM 98% | [5]; [18] 99% | [5]; at 50.0 µM 89.6% | [5]; at 100.0 µM 96% | [6]; [17] 97% | [6]; at 11.0 µM 99% | [6]; at 33.0 µM 99% | [6]; [18] 99% | [6]; at 50.0 µM 91.2% | [6]; at 100.0 µM 98% | [7]; at 11.0 µM 96% | [7]; at 33.0 µM 99% | [7]; at 100.0 µM 98% | [8]; [17] 100% | [8]; [18] 100% | [8]; at 50.0 µM 93.7% | [9]; at 11.0 µM 94% | [9]; at 33.0 µM 99% | [9]; at 100.0 µM 98% | [10]; [18] 99% | [10]; at 50.0 µM 91.3% | [11]; [17] 99% | [11]; at 11.0 µM 97% | [11]; at 33.0 µM 99% | [11]; [18] 99% | [11]; at 50.0 µM 90.1% | [11]; at 100.0 µM 97% | [12]; at 3.7 µM 77% | [12]; at 11.0 µM 99% | [12]; at 33.0 µM 99% | [12]; at 100.0 µM 98% | [13]; at 11.0 µM 94% | [13]; at 33.0 µM 99% | [13]; at 100.0 µM 97% | [14]; at 11.0 µM 82% | [14]; at 33.0 µM 99% | [14]; at 100.0 µM 97% | [15]; [17] 96% | [15]; [18] 99% | [15]; at 50.0 µM 85.8% | [16]; at 11.0 µM 83% | [16]; at 33.0 µM 99% | [16]; at 100.0 µM 97%

NC(N)=NS(=O)(=O)c1ccc(Nc2c3ccccc3nc3c(C(=O)NC(CO)(CO)CO)cccc23)cc1
inactive: [1]; at 1.2 µM 1% | [1]; at 3.7 µM 9% | [1]; at 11.0 µM 25% | [1]; at 33.0 µM 66% | [2]; at 1.2 µM -1% | [2]; at 3.7 µM 0% | [2]; at 11.0 µM 0% | [2]; at 33.0 µM -1% | [2]; at 100.0 µM 2% | [3]; at 1.2 µM 1% | [3]; at 3.7 µM 5% | [3]; at 11.0 µM 15% | [3]; at 33.0 µM 44% | [4]; at 1.2 µM 2% | [4]; at 3.7 µM -1% | [4]; at 11.0 µM -2% | [4]; at 33.0 µM 1% | [4]; at 100.0 µM 4% | [5]; at 1.2 µM 3% | [5]; at 3.7 µM 9% | [5]; [17] 6% | [5]; at 11.0 µM 27% | [5]; at 33.0 µM 64% | [6]; at 1.2 µM -1% | [6]; at 3.7 µM -1% | [6]; [17] 1% | [6]; at 11.0 µM 1% | [6]; at 33.0 µM 3% | [6]; [18] -13% | [6]; at 50.0 µM 8.65% | [6]; at 100.0 µM 13% | [7]; at 1.2 µM -1% | [7]; at 3.7 µM 3% | [7]; at 11.0 µM 3% | [7]; at 33.0 µM 3% | [7]; at 100.0 µM 10% | [8]; [17] 8% | [8]; [18] -3% | [8]; at 50.0 µM -20.5% | [9]; at 1.2 µM 2% | [9]; at 3.7 µM 2% | [9]; at 11.0 µM 4% | [9]; at 33.0 µM 1% | [9]; at 100.0 µM 1% | [10]; [17] 35% | [10]; [18] 3% | [10]; at 50.0 µM -9.45% | [11]; at 1.2 µM -1% | [11]; at 3.7 µM 2% | [11]; [17] -11% | [11]; at 11.0 µM 2% | [11]; at 33.0 µM 0% | [11]; [18] 15% | [11]; at 50.0 µM -5.3% | [11]; at 100.0 µM -2% | [12]; at 1.2 µM -1% | [12]; at 3.7 µM -2% | [12]; at 11.0 µM -1% | [12]; at 33.0 µM -1% | [12]; at 100.0 µM 4% | [13]; at 1.2 µM -1% | [13]; at 3.7 µM 0% | [13]; at 11.0 µM 0% | [13]; at 33.0 µM 0% | [13]; at 100.0 µM 5% | [14]; at 1.2 µM -1% | [14]; at 3.7 µM 1% | [14]; at 11.0 µM 2% | [14]; at 33.0 µM 2% | [14]; at 100.0 µM 8% | [15]; [17] 12% | [15]; [18] 12% | [15]; at 50.0 µM 15.7% | [16]; at 1.2 µM -3% | [16]; at 3.7 µM 0% | [16]; at 11.0 µM -1% | [16]; at 33.0 µM 2% | [16]; at 100.0 µM 9%
active: [1]; at 100.0 µM 91% | [3]; at 100.0 µM 85% | [5]; [18] 94% | [5]; at 50.0 µM 70.8% | [5]; at 100.0 µM 89%

CCC(/C=C/c1ccccc1)=N\Nc1ccc(Cl)c(Cl)c1
active: [1]; at 33.0 µM 87% | [1]; at 100.0 µM 92% | [2]; at 100.0 µM 93% | [4]; at 100.0 µM 95% | [5]; at 33.0 µM 89% | [5]; [18] 89% | [5]; at 50.0 µM 95.5% | [5]; at 100.0 µM 91% | [6]; [18] 81% | [6]; at 50.0 µM 72.5% | [6]; at 100.0 µM 92% | [7]; at 100.0 µM 94% | [8]; [18] 74% | [8]; at 50.0 µM 82.5% | [9]; at 100.0 µM 89% | [10]; [18] 71% | [10]; at 50.0 µM 85.7% | [11]; at 33.0 µM 85% | [11]; [18] 93% | [11]; at 50.0 µM 94.3% | [11]; at 100.0 µM 91%
inactive: [1]; at 1.2 µM 7% | [1]; at 3.7 µM 11% | [1]; at 11.0 µM 17% | [2]; at 1.2 µM 0% | [2]; at 3.7 µM -3% | [2]; at 11.0 µM -4% | [2]; at 33.0 µM 24% | [3]; at 1.2 µM 9% | [3]; at 3.7 µM 20% | [3]; at 11.0 µM 28% | [3]; at 33.0 µM 29% | [3]; at 100.0 µM 29% | [4]; at 1.2 µM -3% | [4]; at 3.7 µM 4% | [4]; at 11.0 µM -4% | [4]; at 33.0 µM -3% | [5]; at 1.2 µM 26% | [5]; at 3.7 µM 36% | [5]; [17] 7% | [5]; at 11.0 µM 22% | [6]; at 1.2 µM -2% | [6]; at 3.7 µM -1% | [6]; [17] -1% | [6]; at 11.0 µM -5% | [6]; at 33.0 µM 22% | [7]; at 1.2 µM 2% | [7]; at 3.7 µM 0% | [7]; at 11.0 µM -6% | [7]; at 33.0 µM 10% | [8]; [17] 3% | [9]; at 1.2 µM -2% | [9]; at 3.7 µM -8% | [9]; at 11.0 µM -9% | [9]; at 33.0 µM 36% | [10]; [17] 1% | [11]; at 1.2 µM -2% | [11]; at 3.7 µM 2% | [11]; [17] 2% | [11]; at 11.0 µM 14%
